Results from PubChem BioAssay (NCATS).
Active and inactive are the calls of the source. Calls come from the whole dose curve; as a rule, active = well fitted curve in the direction sought with a large enough effect; inconclusive = small, poorly fitted or top-dose-only effect, or another doubt; inactive = no such curve, though single readings can be large or run the other way.

target: alpha-glucosidase (Oryza sativa, rice) (UniProt Q653V4); assay: Counterscreen for Glucocerebrosidase Inhibitors: qHTS Assay for Rice alpha-Glucosidase at pH 5.0 (AID 997); settings: rice alpha-glucosidase enzyme activity; series mostly up to 76.9 µM
Outline: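 Rice alpha-glucosidase (4 nM final) with 400 uM 4-methylumbelliferyl-alpha-D-glucopyranoside in citrate buffer pH 5.0, 20 min at room temperature, stopped at pH 10; fluorescence 365/440 nm, compounds 0.7 nM–77 uM, AC50 from Hill fits.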

Q: For `O=C(O)c1cc(=O)c2ccccc2[nH]1`, which outcome is on record?
A: The outcome was “inactive”.

Q: `Ic1ccc(N2CCN(Cc3c[nH]c4ncccc34)CC2)cc1` was tested. Which outcome did it give?
A: Its outcome is “inactive”.

Q: For `O=C1NC(O)=NC1(c1ccccc1)c1ccccc1`, which outcome is on record?
A: Its outcome is “inactive”.

Q: `CN(C)c1nc(N)c(C(=O)N=C(N)N)nc1Cl` was tested. Which outcome did it give?
A: Its outcome is “inactive”.

Q: Which outcome does the source give for `NO` here?
A: Its outcome is “inactive”.

Q: With `N#C/C(=C\c1c[nH]c2ccccc12)C(=O)c1ccc(O)c(O)c1` as the compound, how does the outcome read?
A: Its outcome is “inactive”.

Q: `Brc1c(Br)c(Br)c2n[nH]nc2c1Br` was tested. Which outcome did it give?
A: The outcome was “inactive”.

Q: `CC(C)Cc1ccc([C@H](C)C(=O)O)cc1` was tested. Which outcome did it give?
A: Its outcome is “inactive”.

Q: `COc1cc2c(CCNC(C)=O)c[nH]c2cc1Cl` was tested. Which outcome did it give?
A: Its outcome is “inactive”.

Q: Which outcome does the source give for `CN(C)C(N)=NCCC[C@H](N)C(=O)O` here?
A: The outcome was “inactive”.

Q: How did the outcome turn out when `c1ccc(-c2ccccn2)nc1` was run?
A: Its outcome is “inactive”.
